From ChEMBL document CHEMBL3433997, “St. Jude Leishmania screening dataset” (2016) come the findings set out here.

Holding throughout (type): functional
The target in assay [1] is Solute carrier family 2, facilitated glucose transporter member 1 (Homo sapiens) (UniProt P11166). The assay can be described thus: ST_JUDE_LEISH: Cytotoxicity at 2uM final concentration against transgenic Leishmania Mexicana promastigotes LmGLUT1 that are glucose transport deficient and complemented with the human glucose transporter GLUT1. Activity is measured by DNA content using SYBR green in vitro.
Sequence of Solute carrier family 2, facilitated glucose transporter member 1 (Homo sapiens) (P11166 whole entry): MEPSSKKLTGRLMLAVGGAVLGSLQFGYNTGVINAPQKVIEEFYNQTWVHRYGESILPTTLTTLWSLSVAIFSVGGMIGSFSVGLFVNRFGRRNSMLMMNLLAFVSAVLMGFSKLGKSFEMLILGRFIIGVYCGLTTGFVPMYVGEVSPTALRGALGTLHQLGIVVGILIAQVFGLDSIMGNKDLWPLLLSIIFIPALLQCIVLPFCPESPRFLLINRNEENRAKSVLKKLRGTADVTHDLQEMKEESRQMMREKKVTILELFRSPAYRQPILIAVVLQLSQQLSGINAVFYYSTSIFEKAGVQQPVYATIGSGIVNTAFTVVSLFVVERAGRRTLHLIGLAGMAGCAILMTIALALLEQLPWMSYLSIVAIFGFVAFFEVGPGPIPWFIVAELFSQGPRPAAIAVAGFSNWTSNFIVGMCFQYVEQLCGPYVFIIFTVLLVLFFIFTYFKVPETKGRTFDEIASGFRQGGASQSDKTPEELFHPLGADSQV

Assay [2] concerns the target Hexose transporter 1 (Plasmodium falciparum) (UniProt O97467). Description: ST_JUDE_LEISH: Cytotoxicity at 2uM final concentration against transgenic Leishmania Mexicana promastigotes LmPfHT that are glucose transport deficient and complemented with the Plasmodium falciparum hexose transporter. Activity is measured by DNA content using SYBR green in vitro.
In assay [3] the target is Glucose transporter (Leishmania mexicana) (UniProt O61059). Description: ST_JUDE_LEISH: Cytotoxicity at 2uM final concentration against transgenic Leishmania Mexicana promastigotes LmGT2 that are glucose transport deficient and complemented with the L. Mexicana glucose transporter 2. Activity is measured by DNA content using SYBR green in vitro.

As a reminder, the inhibition is the change of the read-out against control, counted positive when it falls. For `COc1ccc2c(c1)CCCC2C(C)NCC(O)c1cccc(C(F)(F)F)c1` (configuration not stated), the figures for the inhibition in assay [1], in assay [2] and in assay [3] were 8.86%, 5.98% and 6.3%, respectively.
The matching figures for `Cc1ccc(Oc2ncccc2C(=O)Nc2cccc3cccnc23)c(C)c1`: -2.47%, -0.84% and -1.45%.
As for `O=C(/C=C/c1cccc(Cl)c1)N1CCC(C(O)CN2CCC3(CC2)CN(C(=O)/C=C/c2cccc(Cl)c2)c2ccccc23)CC1` (configuration not stated), the inhibition in assay [1] was found to be 0.54%; in assay [2] it was 1.87%; in assay [3] it was 0.82%.
Take `CC(C)(C)c1nn(-c2ccccc2)c2[nH]c(=O)c(CNCc3ccc4c(c3)OCO4)cc12`: the inhibition was determined as 6.79% in assay [1], 3.28% in assay [2] and 3.39% in assay [3].
As for `O=C(Nc1ccc2nc3n(c(=O)c2c1)CCCCC3)C(=O)N1CCN(c2ccc(F)cc2)CC1`, the inhibition in assay [1] is 7.33%; in assay [2], 9.84%; in assay [3], 7.95%.
The matching figures for `CCOC(=O)CN1Cc2cc(NCc3ccc4ccc5nc(C)[nH]c(=O)c5c4c3)ccc2C1=O`: 0.55%, 1.98% and -0.88%.
Consider `O=C(/C=C/c1ccc(Cl)cc1)NCCCCCN1CCN(C(=O)Nc2ccc(Cl)c(C(F)(F)F)c2)CC1`, for which the inhibition in assay [1] worked out at 4.45%; in assay [2] it was 5%; in assay [3] it was 3.42%.
The matching figures for `COc1ccc(CCN(C)CCCCNC(=O)c2ccc(NC(=O)c3ccc(Cl)cc3)cc2)c(OC)c1`: 1.64%, 2.15% and 2.45%.
As for `Cc1cccc2nc(-c3cccc(-c4cccc(CN5CCCC5CN)c4)c3)[nH]c12` (configuration not stated), the values for the inhibition in assay [1], in assay [2] and in assay [3] were -0.26%, -1.1% and -2.17%, respectively.
For `O=C(Nc1ccc2c(c1)CCN2C1CCN(Cc2ccc(F)cc2Cl)C1)c1ccco1` (configuration not stated), the inhibition is 1.66% in assay [1], 0.61% in assay [2] and 2.25% in assay [3].
The matching figures for `COc1cc(-c2cc3cc(Cl)c(Cl)cc3[nH]2)ccc1C(=O)NCCC1CCCN1C` (configuration not stated): -0.78%, -0.94% and -1.26%.
Consider `Cc1ccc(Cl)c2sc(N3CCN(C(=O)c4ccc([N+](=O)[O-])o4)CC3)nc12`, for which the inhibition amounted to 62.4% in assay [1], 54.6% in assay [2] and 27.6% in assay [3].
The matching figures for `O=C(Nc1ccc(-c2nc3ccccc3[nH]2)cc1)C1CCN(Cc2ccc(F)cc2)CC1`: 41.4%, 44.9% and 30.5%.
The matching figures for `CC(C)NCc1ccc(-c2ccc(-c3nc4cc(C(F)(F)F)ccc4[nH]3)cc2)cc1`: 1.09%, -1.61% and 2.69%.
